PAFAH2 inh = inhibitors of human PAFAH2. Q99487. recombinant PAFAH2, FP-rhodamine activity probe, fluorescence polarization. inhibition, % at 3.39 µM. 340,000 compounds, 0.99% hits;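 active = inhibition above the mean over all tested compounds plus 3 SD, cut at about 30% in these data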;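 also: inhibitors block probe labeling of enzyme so polarization drops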
pPAFAH FP inh = inhibitors of human plasma PAF acetylhydrolase (pPAFAH) | recombinant pPAFAH, FP-rhodamine probe fluorescence polarization | inhibition, % at 3.39 µM | 330,000 compounds, 1.5% hits | AID 463082;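 active = inhibition above the mean inhibition across the screen plus 3 SD, cut at about 25% in these data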;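 also: inhibitors block binding of the rhodamine activity-based probe so polarization drops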
Target sequence (Q13093 whole entry, looked up): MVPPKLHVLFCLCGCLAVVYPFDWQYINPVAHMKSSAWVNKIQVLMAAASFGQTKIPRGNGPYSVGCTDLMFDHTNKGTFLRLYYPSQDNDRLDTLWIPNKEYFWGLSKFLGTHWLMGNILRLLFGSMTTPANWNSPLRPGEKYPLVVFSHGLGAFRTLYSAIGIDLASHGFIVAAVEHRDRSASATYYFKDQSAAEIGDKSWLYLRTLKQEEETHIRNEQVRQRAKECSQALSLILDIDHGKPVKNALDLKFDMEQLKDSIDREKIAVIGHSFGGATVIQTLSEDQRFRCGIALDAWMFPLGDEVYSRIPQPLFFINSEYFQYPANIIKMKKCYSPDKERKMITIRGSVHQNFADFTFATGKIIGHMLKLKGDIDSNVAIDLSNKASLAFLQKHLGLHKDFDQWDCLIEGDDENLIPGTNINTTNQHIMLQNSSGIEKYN
PAFAH1B2 FP inh = PAFAH1B2 (human) inhibition. 340,000 compounds, 1.2% hits. AID 492953. inhibition, % at 3.39 µM. recombinant PAFAH1B2, FP-rhodamine activity probe, fluorescence polarization;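 active = inhibition above the mean of all tested compounds plus 3 SD, cut at about 24% in these data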
Target sequence (P68402 whole entry, looked up): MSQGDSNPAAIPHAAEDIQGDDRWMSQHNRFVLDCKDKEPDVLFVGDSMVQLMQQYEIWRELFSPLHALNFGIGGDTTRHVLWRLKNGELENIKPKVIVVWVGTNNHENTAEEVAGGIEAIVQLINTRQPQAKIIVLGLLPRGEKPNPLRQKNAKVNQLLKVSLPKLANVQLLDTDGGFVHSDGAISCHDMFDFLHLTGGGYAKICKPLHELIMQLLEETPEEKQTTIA
PAFAH1B3 inh = blocks human PAF acetylhydrolase 1B catalytic subunit 3 | recombinant PAFAH1B3, FP-rhodamine probe, fluorescence polarization | Q15102 | inhibition, % at 3.39 µM | 340,000 compounds, 0.28% hits;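 active = inhibition above the screen-wide average of all tested compounds plus 3 SD, cut at about 25% in these data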
M18AAP inhibitor = blocks P. falciparum M18 aspartyl aminopeptidase. recombinant PfM18AAP, H-Glu-NHMec fluorogenic cleavage. inhibition, % at 7.35 µM. 290,000 compounds, 1.2% hits. AID 1822;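 active = inhibition above the campaign mean inhibition over all tested compounds plus 3 SD, cut at about 28% in these data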
Pemphigus Ab inh = inhibitors of pemphigus antibody binding to human desmoglein-3 | P32926 | DSG3-coupled beads, scFv-anti-DSG3-GFP binding, flow cytometry; active compounds read low | binding (percent of control), % at 10 µM | 310,000 compounds, 0.48% hits | AID 588358;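 active = binding more than 3 SD below its plate's average and above zero; inconclusive = below that plate limit but binding exactly zero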;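 also: hits lower antibody fragment binding to DSG3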
PAFAH2 FP conf = confirmation of human PAFAH2 inhibitors; shares compounds with PAFAH2 inh; recombinant PAFAH2, FP-rhodamine activity probe, fluorescence polarization; inhibition, % at 3.39 µM; 2,300 compounds, 65% hits;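 active = mean inhibition over three repeats above a set limit taken from the earlier primary screen, cut at about 30% in these data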;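 also: inhibitor blocks binding of rhodamine activity probe so polarization falls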
A number is an active result; 0 = inactive; ? = inconclusive; - = not tested or not shown. Hits are enriched below; roughly 3.8% of the tested compounds scored in any of these assays.

SMILES | PAFAH2 inh | pPAFAH FP inh | PAFAH1B2 FP inh | PAFAH1B3 inh | M18AAP inhibitor | Pemphigus Ab inh | PAFAH2 FP conf
COC(=O)C1CCCN1C(=O)C12CC3CC(CC(C3)C1)C2 (configuration not stated) | 0 | 0 | 0 | 0 | 0 | 0 | -
O=C(NNC(=O)c1cccc(O)c1)Nc1ccc([N+](=O)[O-])cc1 | 49 | 0 | 0 | 0 | 0 | 0 | 0
CC(C)CCN1CC(O)=C(c2nc(-c3ccc(Cl)cc3)cs2)C1=N | 0 | 0 | 0 | 0 | 0 | 0 | -
COc1ccc(C)cc1NC(=O)Nc1ccccc1 | 0 | 0 | 0 | 0 | 0 | 0 | -
Cc1ccc(OCC(=O)OCC(=O)Nc2ccc3c(c2)OCO3)cc1C | 0 | 0 | 0 | 0 | - | 0 | -
O=C(COC(=O)C1CC1)Nc1ccc([N+](=O)[O-])cc1C(F)(F)F | 53 | 0 | 0 | 0 | - | - | 45
CC(C)c1nnc(NC(=O)CCC(=O)N2CCC(Cc3ccccc3)CC2)s1 | 0 | 0 | 0 | 0 | 0 | 0 | -
O=S(=O)(Nc1c(O)ccc2ccccc12)c1cccc2ccccc12 | 32 | 0 | 0 | 0 | - | 0 | 0
Cc1ccnc(NS(=O)(=O)c2ccc(NC(=O)c3ccc(Cl)cc3[N+](=O)[O-])cc2)n1 | 0 | - | 0 | 0 | 0 | 0 | -
O=C(COC(=O)/C=C/c1ccco1)Nc1ccc(F)cc1Cl | 63 | 0 | 0 | 0 | 0 | 0 | 46
COc1cccc(CC(=O)Nc2cc(S(=O)(=O)N3CCOCC3)ccc2OC)c1 | 39 | - | 0 | 0 | - | 0 | 0
Cc1cccc(NC(=S)NC2CCCCCC2)c1C | 0 | 0 | 0 | 0 | 0 | 0 | -
C[C@H](O)C#Cc1ccc2c(c1)O[C@@H](CN(C)Cc1ccc(-c3ccccc3)cc1)[C@H](C)CN([C@@H](C)CO)S2(=O)=O | - | - | - | - | - | 0 | -
O=C(COC(=O)c1ccc2c(c1)OCO2)NC1CCCCC1 | 89 | 0 | 0 | 0 | - | 0 | 82
COc1ccccc1C/C(N)=N/OC(=O)/C=C/c1ccccc1 | 69 | 0 | 0 | 0 | 0 | 0 | 72
O=C(COC(=O)/C=C/c1ccco1)Nc1ccccc1 | 85 | 0 | 0 | 0 | 0 | 0 | 83
Cc1[nH]c(SCC(=O)c2c(N)n(C)c(=O)n(C)c2=O)nc1Cc1ccccc1 | 0 | 0 | 0 | 0 | - | 0 | -
C[C@@H]1CN([C@H](C)CO)C(=O)c2cc(C#C[C@@H](C)O)cnc2O[C@H]1CN(C)C(=O)c1ccc(F)cc1 | - | - | - | - | - | 0 | -
O=C(COC(=O)c1ccc(CO)cc1)Nc1ccc(OC(F)F)cc1 | 82 | 0 | 0 | 0 | 0 | 0 | 74
CCOC(=O)N1CCN(C(=O)c2ccccc2NC(=O)c2ccc(Br)cc2)CC1 | 44 | 0 | 0 | 0 | 0 | 0 | 0
Cc1cc(C)c(-c2cc(NC(=O)COC(=O)c3ccc(CO)cc3)n(-c3ccccc3)n2)cc1C | 32 | 0 | 0 | 0 | 0 | 0 | 0
CC(C)n1c(N2CCN(C(=O)N3CCCCC3)CC2)nc2ccccc21 | 33 | 0 | 0 | 0 | 0 | 0 | 0
COC(=O)c1c(NC(=O)CSc2ncn[nH]2)sc(C)c1C | 0 | 0 | 0 | 0 | - | 0 | -
CCS(=O)(=O)c1ccc(O)c(NC(=O)NC2CCCCC2)c1 | 81 | 0 | 0 | 0 | 0 | 0 | 64
CCN1C(=O)[C@H]2[C@@H](c3ccc(C(F)(F)F)cc3)N[C@]3(CCCN(Cc4ccccc4)C3=O)[C@H]2C1=O | - | - | - | - | - | 0 | -
SMILES | PAFAH2 inh | pPAFAH FP inh | PAFAH1B2 FP inh | PAFAH1B3 inh | M18AAP inhibitor | Pemphigus Ab inh | PAFAH2 FP conf
C=CCn1c(SCC(=O)Nc2cccc(S(=O)(=O)N(C)c3ccccc3)c2)nnc1C1CC1 | 0 | 0 | 0 | 0 | - | ? | -
O=C(/C=C/c1ccccc1)NCCOc1ccccc1 | 0 | 0 | 0 | 0 | 0 | 0 | -
COc1ccc(C(=O)N2CCc3ccccc3C2)cc1S(=O)(=O)N1CCCC1 | - | - | - | - | - | 0 | -
CC(=O)Nc1ccc2c(CSc3nnc(N)s3)cc(=O)oc2c1 | 0 | 0 | 0 | 0 | 0 | 0 | -
Oc1ccccc1C=NNC(=S)NC1CC2C=CC1C2 (configuration not stated) | - | - | - | - | - | 0 | -
CCC(CC)NC(=O)COC(=O)c1cc(Br)ccc1Cl | 33 | 0 | 0 | 0 | 0 | 0 | 0
O=C1C=C(c2ccc3c(c2)oc2ccccc23)C[C@@H](c2ccc3c(c2)OCO3)C1 | 0 | 0 | 0 | 0 | - | 0 | -
COc1ccccc1C/C(N)=N/OC(=O)c1cccs1 | 81 | 0 | 0 | 0 | 0 | - | 75
O=C(COC(=O)c1ccc(F)c(S(=O)(=O)N2CCOCC2)c1)NCCc1ccc(F)cc1 | 30 | 0 | 0 | 0 | - | 0 | 0
Cc1cccc(NC(=S)NN2CCN(C)CC2)c1C | 0 | 0 | 0 | 0 | 0 | 0 | -
COCCCOc1cc(NCc2ccccc2)c2ncn(C(C)C)c2c1 | 0 | 0 | 0 | 0 | - | 0 | -
CCOC(=O)c1ccc(NC(=O)N2CCc3ccccc3C2)cc1 | 0 | 0 | 0 | 0 | 0 | - | -
COc1ccc(C(=O)n2nc(C)c(Br)c2C)cc1 | 31.0 | 0 | 0 | 0 | 0 | - | 0
CCOC(=O)N1CCN(C(=O)c2ccc(CS(=O)c3cccc(C)c3)o2)CC1 (configuration not stated) | - | - | - | - | - | 0 | -
CCOc1ccccc1/C=N/Nc1ccnc(=O)[nH]1 | 0 | - | 0 | 0 | 0 | 0 | -
C/C(=N/OC(=O)c1c(F)cccc1F)c1nccs1 | 0 | 0 | 0 | 0 | 0 | 0 | -
COc1cc(/C=C2\CCCc3c2nc2ccccc2c3C(=O)O)cc(Br)c1O | 0 | 0 | 0 | 0 | 0 | - | -
Cc1cc(C(=O)OCC(=O)Nc2cccc(S(=O)(=O)N(C)C)c2)c(C)o1 | 44.8 | 0 | 0 | 0 | 0 | 0 | 34.2
COCCNC(=O)c1ccccc1NC(=O)c1ccccc1SC | 0 | 0 | 0 | 0 | 0 | 0 | -
O=C(NNC(=O)c1cc2ccccc2o1)c1ccncc1 | 0 | 0 | 0 | 0 | - | 0 | -
N/C(CC(=O)Nc1ccc(F)cc1F)=N\OC(=O)c1cccs1 | 41 | 0 | 0 | 0 | 0 | 0 | 0
Nc1cc(C(=O)OCC(=O)NCc2ccc(F)cc2)ccc1Cl | 55 | 0 | 0 | 0 | 0 | 0 | 44
O=C(COC(=O)c1ccc(F)c(S(=O)(=O)N2CCCCC2)c1)NCc1ccc(F)cc1 | 32 | 0 | 0 | 0 | 0 | 0 | 0
Cc1ccc(C(=O)O/N=C(\c2ccccc2)c2cccnc2)cc1 | 72.6 | 0 | 0 | 0 | 0 | 0 | 80.5
O=S(=O)(c1ccccc1)c1ccc(N2CCCCCC2)cc1 | 0 | 0 | 0 | 0 | 0 | 0 | -
COc1ccc(C(=O)OCC(=O)NC2CCCCCC2)cc1OC | 93.2 | 0 | 0 | 0 | - | ? | 82.6
CC(C)(C)c1ccc(OCC(=O)NNC(=S)NC(=O)c2ccco2)c(Br)c1 | 0 | 0 | 0 | 0 | 0 | 0 | -
CC1CCCC(NC(=O)COC(=O)c2ccc3c(c2)OCCO3)C1C (configuration not stated) | 84 | 0 | 0 | 0 | - | 0 | 76
Cc1ccc(C(=O)OCC(=O)NC2CCCCCC2)c(C)c1 | 85.7 | - | 0 | 0 | - | 0 | 78.2

Bioassay records (PubChem BioAssay)
